# Source: the supplement of paper PMC3334620
# Over roughly 33,000 sequences, “E-score (-0.5 to 0.5)” has its median near -0.035; the highest 2% begin near 0.35. The entries come from a sample that favours the highest values as a whole.
# Molecular target: T1, Pdr3 (UniProt P33200)
# T1 sequence: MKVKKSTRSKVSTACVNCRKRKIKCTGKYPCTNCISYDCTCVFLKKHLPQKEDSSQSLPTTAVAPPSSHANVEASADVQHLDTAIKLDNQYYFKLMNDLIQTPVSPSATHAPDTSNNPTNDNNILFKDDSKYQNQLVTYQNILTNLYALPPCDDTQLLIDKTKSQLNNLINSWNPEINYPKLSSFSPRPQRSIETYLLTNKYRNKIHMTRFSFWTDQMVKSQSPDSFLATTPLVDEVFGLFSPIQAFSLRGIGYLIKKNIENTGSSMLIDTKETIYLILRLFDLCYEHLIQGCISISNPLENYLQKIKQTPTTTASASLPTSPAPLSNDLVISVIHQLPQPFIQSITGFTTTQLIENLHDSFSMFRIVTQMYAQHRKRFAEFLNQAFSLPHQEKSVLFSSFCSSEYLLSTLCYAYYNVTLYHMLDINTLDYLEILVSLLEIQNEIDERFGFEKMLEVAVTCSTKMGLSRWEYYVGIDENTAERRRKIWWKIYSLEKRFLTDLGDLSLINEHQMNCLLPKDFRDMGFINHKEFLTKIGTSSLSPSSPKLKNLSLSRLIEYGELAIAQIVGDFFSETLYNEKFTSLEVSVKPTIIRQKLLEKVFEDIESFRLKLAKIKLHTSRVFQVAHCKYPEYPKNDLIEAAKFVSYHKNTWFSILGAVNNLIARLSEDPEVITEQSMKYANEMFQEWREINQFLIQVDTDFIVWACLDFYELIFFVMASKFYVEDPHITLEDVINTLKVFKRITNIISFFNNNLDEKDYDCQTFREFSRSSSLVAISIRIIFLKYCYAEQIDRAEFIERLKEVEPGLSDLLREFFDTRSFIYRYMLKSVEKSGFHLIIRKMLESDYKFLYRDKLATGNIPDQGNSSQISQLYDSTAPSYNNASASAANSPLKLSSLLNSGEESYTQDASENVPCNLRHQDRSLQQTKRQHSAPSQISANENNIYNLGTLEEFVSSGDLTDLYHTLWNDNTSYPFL
# Assay: PBM E-score (8-mer binding enrichment) (E-score (-0.5 to 0.5)); higher = stronger / more preferred TF binding
# Details: protein concentration: 200 nM; construct: GST-full length
# Protocol: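 Universal 'all 10-mer' protein binding microarrays (Agilent AMADID 015681) probed with GST-tagged S. cerevisiae TFs (full-length or DBD) made by in vitro transcription/translation (PURExpress), about 100-200 nM. Bound TF was detected with fluorescent anti-GST. Each ungapped 8-mer (which stands for itself and its reverse complement) is scored by the PBM enrichment score (E-score), a modified Wilcoxon-Mann-Whitney statistic from -0.5 to +0.5, computed with the Universal PBM Analysis Suite. Scale: above 0.35 generally sequence-specific binding.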
row,Sequence,PBM E-score
1,AATGGAAG,0.0364
2,AAGTGGAA,-0.0995
3,ACGGGTCG,0.227
4,AGAGCAAC,-0.197
5,ATGAAGGG,-0.171
6,CCCGAAAA,0.191
7,TAGGCTAA,-0.288
8,ACGGAAAT,0.452
9,ATACCGCC,0.212
10,CTTCCGGC,0.398
11,GGGCGGAC,0.373
12,CTCGCGAC,0.0674
13,GATCCGGC,0.369
14,TCCGTCGA,0.39
15,TATGTCAA,0.0343
16,ATTCCGTG,0.467
17,TATCACGA,-0.126
18,CTACCGGC,-0.0343
19,TATCGAGA,-0.0727
20,TCCGGCAA,0.356
21,ATCACCCG,0.358
22,AAGATTGG,0.014
23,CATTTCCA,-0.0296
24,ACCAAGGT,-0.0204
25,ACCGATGG,-0.0565

row,Sequence,PBM E-score
1,CCGTCCCC,0.166
2,GTCGGAAC,0.458
3,CATCCCGA,0.352
4,CCCCCCAG,-0.372
5,GGTCGGCA,-0.00943
6,AGATCCGG,0.362
7,ACCTTCCC,0.0674
8,AGAATGCG,0.0628
9,AGATCGGA,0.394
10,ATCTAAAC,-0.113
11,AACGGCTC,0.0795
12,AAGACCAA,-0.0835
13,ACCCGGTC,0.199
14,GGCTAACA,-0.132
15,CCGGCCGG,0.472
16,CAGCACAC,-0.275
17,GAACGCAA,0.133
18,CTATCTAA,0.00128
19,CCGGAGGC,0.292
20,ACCATAGG,-0.229
21,CGAGTCGC,-0.0735
22,GTCCTCTA,-0.222
23,AGACGGAT,0.249
24,ATCTAGAG,-0.177
25,ATTGCGGA,0.328

row,Sequence,PBM E-score
1,GGCGGGAC,0.295
2,GTGCCCAA,-0.0202
3,ACGGAGAG,0.319
4,AAGGTCAG,-0.201
5,ATGGGCCG,0.0292
6,ACGAGCCG,0.134
7,GTTCCTGA,-0.0384
8,AGATCGTA,-0.304
9,CCCGACCA,0.155
10,CCGAGCAC,0.122
11,ACAATGCA,0.0617
12,CGTCCGGC,0.321
13,AGCCGGCA,0.339
14,TCGGGACA,0.167
15,AATCCGGG,0.354
16,TCCCCGAA,0.232
17,GGGAAACC,0.149
18,GTCCCCGA,0.166
19,CTCGGAAC,0.474
20,CGCTCCAA,-0.0785
21,TCCACGAA,-0.0449
22,GACCGGAC,0.28
23,GGACCGCA,0.243
24,ACATTCCC,0.154
25,ATGTTTAC,-0.0373

row,Sequence,PBM E-score
1,GCGACGCA,-0.126
2,ACCTTCCG,0.394
3,AACGGACA,0.363
4,CTCGGACC,0.359
5,GGTGCGCA,0.191
6,GCTGCAAA,-0.0739
7,CAACCGGG,0.129
8,ACGTGAGT,-0.0439
9,CGTGGAAG,0.208
10,CTGAGGAC,-0.0292
11,GGCGCGGA,0.352
12,CCAGTTCC,0.318
13,AGAACTCA,0.00923
14,AGATCTCC,0.0532
15,CAGGGCAA,0.0442
16,AAACCTCA,0.109
17,GAGCGAAA,0.146
18,TAGCCGAA,0.0812
19,CCGCGGTA,0.473
20,CCTTTCCG,0.387
21,CGCGGGCA,0.397
22,CGGGCGGC,0.291
23,ACCGGCAA,0.185
24,CACCCGCC,0.332
25,ACGGATCT,0.271

row,Sequence,PBM E-score
1,GATTCCAA,-0.0548
2,ATCCTATC,0.0308
3,CATTCCTA,-0.14
4,AGCCGGGC,0.137
5,GGCCTTCA,0.0249
6,CTTGGGCC,-0.0633
7,CGTATAGA,-0.231
8,GTCAAAGA,-0.212
9,AAGACTAC,-0.188
10,ATCGGTTC,0.192
11,GGACGGTA,0.118
12,GCGGGTCC,0.243
13,AGTTTGAT,0.0669
14,TCCATGGA,0.423
15,GCGACCTA,0.0108
16,CCCACTCA,-0.108
17,GCGGAAAC,0.415
18,CATCTACC,0.0434
19,CCGGACCG,0.378
20,AGGAGATA,-0.182
21,AAGCGGAG,0.0882
22,CACCGACC,0.0698
23,ATCGGAAC,0.469
24,AGCGGGAA,0.232
25,AAGGAAGT,0.0783

row,Sequence,PBM E-score
1,GATCGGAA,0.424
2,CTCCCGGA,0.386
3,AGAGGCAC,-0.154
4,AAAGTCTC,-0.186
5,CCGCTCCC,0.151
6,CAACTAGA,-0.0997
7,ATCCCGTG,0.396
8,AGCCGTTG,0.00388
9,AGAGGAAA,0.0754
10,CTTCACCA,-0.153
11,CACCCGGC,0.234
12,CGGTACCG,0.362
13,ACCCGGGT,0.446
14,CGGCGGTC,0.145
15,ATCGGAGA,0.25
16,ACCCCGTG,0.181
17,GGGAAACA,0.161
18,TCGGAAGA,0.359
19,GTACGGAA,0.402
20,CTGGTCTA,-0.254
21,CCCACGGG,0.311
22,ATCCGGGC,0.386
23,AATAGCGC,0.0976
24,ATTGTTCC,0.378
25,GCAGCAAA,-0.103

row,Sequence,PBM E-score
1,CATCGGAC,0.143
2,TGGATACA,-0.189
3,CCGGCCCG,0.375
4,CCGGGACC,0.413
5,ACGCCGGA,0.289
6,AAGTGCAC,0.0238
7,CCGGATCG,0.391
8,AACAGCAT,-0.0321
9,AGGAAGCG,0.0228
10,CGGGAATC,0.334
11,ACGCGGCG,0.209
12,AGCCATCA,-0.0552
13,ATTCGGTC,0.0502
14,ACCCGTGA,0.0325
15,AGGATCCC,0.152
16,GCCGGGCA,0.282
17,AGCGCGGC,0.107
18,CCACCACC,-0.0836
19,AGTTGCAC,-0.136
20,TCAACGGA,0.359
21,CAGATGCG,-0.126
22,CCCGGTGC,0.215
23,GAGGCTGA,-0.305
24,CTCAACTA,-0.0622
25,ACGGAGTC,0.193

row,Sequence,PBM E-score
1,AACCGGAA,0.435
2,GTCTACCA,-0.252
3,GGAACCGA,0.406
4,CCGTAACA,-0.0633
5,CTCAGTAC,-0.183
6,ATTTCCGC,0.413
7,CGGGACCA,0.264
8,AAGTTCAG,-0.098
9,CTCCCCGA,0.053
10,GACGGAGA,0.322
11,ATTATCCG,0.388
12,CCCGTCGA,0.215
13,CCCGCGTC,0.236
14,CATCTCCC,0.155
15,AGAGTAAC,0.0157
16,ACTGGGAC,-0.0292
17,GTCGGCTA,0.0468
18,GCCGCGCA,0.188
19,CGACGGAG,0.331
20,ACTAGTAC,-0.105
21,CCTTGGCG,-0.0565
22,ACCCCGGA,0.352
23,TGGGATAA,-0.102
24,CCCGGATC,0.419
25,TCGCCACA,-0.00326

row,Sequence,PBM E-score
1,TACGGGAA,0.261
2,ACGGAAGG,0.397
3,GCAAGATA,-0.00203
4,GAAACGGA,0.395
5,ACTTCCTG,-0.121
6,CTCTTCTC,-0.18
7,ATTAAGAG,-0.0729
8,ATCCCGTC,0.311
9,GGATAAAC,0.195
10,AGTTGACG,-0.0734
11,CGGAATCC,0.461
12,CTCATTCC,0.356
13,GCGCCGTA,0.251
14,CCGCCGAA,0.277
15,CTGTTGAC,-0.162
16,CGCCCGCG,0.314
17,ACTGTGAG,-0.0549
18,AGGGAAAG,-0.106
19,ACCGCGTC,0.0777
20,CGCCCGGC,0.293
21,TTCAGAAA,-0.195
22,AGGGACCG,-0.128
